# Tgondii IFNg – blocks Toxoplasma gondii growth in the presence of IFN-gamma; 69,000 tested, 3.8% active; AID 1259416; activity change, negative = inhibition, % (test concentration not listed); Toxoplasma gondii growth in IFN-gamma-treated host cells; hits give low values; in the data active = activity change below about -70%, passing the limit was not always enough;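 also: host cells are HeLa cells infected with Toxoplasma gondii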
# * marks the source's active call; other numbers are inactive results; i = inactive; ! = a repeat was not active. The entries come from a sample that favours hits as a whole.
SMILES,Tgondii IFNg
C[C@H]1CN([C@@H](C)CO)C(=O)c2cc(NC(=O)C3CCCCC3)ccc2O[C@@H]1CN(C)C(=O)Nc1ccc(C(F)(F)F)cc1,7
CC(C)CCN1C2(CCN(C(=O)NC3CCCC3)C2)c2ccccc2S1(=O)=O (configuration not stated),-87*
Cc1ccc(-c2ccc(=O)[nH]n2)cc1-n1cnnc1,8
C[C@@H]1CN([C@@H](C)CO)S(=O)(=O)c2ccc(C#Cc3cccc(F)c3)cc2O[C@@H]1CN(C)S(=O)(=O)c1cn(C)cn1,32
CS(=O)(=O)c1ccc(C(O)[C@H](CF)NC(=O)C(Cl)Cl)cc1 (some centres not stated),-78*!
O=C(C1CCN(c2cnc3nccnc3c2)CC1)N1CCC(N2CCCCC2)CC1,67
COc1nc2c(c(-c3ccco3)c1C#N)Cc1cc(NC(C)=O)ccc1-2,8
CNCCCC1c2ccccc2C=Cc2ccccc21,-81*!
COc1ccc(Cl)cc1Nc1nc(C)cc(C)c1C#N,-79*
O=C1NCC2(CCCN(C(=O)c3cnn4ccccc34)CC2)O1 (configuration not stated),11
CCCc1nc(C(=O)N2CC(c3ccncc3)C2)cs1,-43
CC1CCCN(c2ncc(-c3ccc4c(c3)OCO4)c(-c3cccnc3)n2)C1 (configuration not stated),-31
CN(C)Cc1ccc(S(=O)(=O)n2ccc(/C=C/C(=O)NO)c2)cc1,-81*
COc1ccc2c(c1OC)C(=O)OC2[C@H]1c2c(cc3c(c2OC)OCO3)CCN1C (some centres not stated),24
CCn1ncc(S(=O)(=O)N2CCC(c3nc(C)cc(C)n3)C2)c1C (configuration not stated),-17
O=S(=O)(C1CC1)N1CCCCC1c1ccc(F)cc1 (configuration not stated),-19
CCN1C(=O)[C@@H]2CN(S(C)(=O)=O)C[C@@H]2C12CCN(c1ncc(C)cn1)CC2,0
CCOc1ccccc1CNc1nc(-c2ccc(OC)cc2)nc2ccccc12,-30
O=C(c1ccco1)N1C[C@@H]2COC[C@]2(COCC2CC2)C1,-21
CCn1nnnc1SCC(=O)N1c2ccccc2Sc2ccccc21,-11
Fc1cccc(CNc2nc(-c3nnc(-c4ccccc4)o3)nc3ccccc23)c1,123
O=C(NCc1cccnc1)c1c(O)c2ccccc2n(-c2ccccc2)c1=O,-5
CCCN1CCc2nc(SCc3nc(-c4ccccc4OC)oc3C)[nH]c(=O)c2C1,14
CC(C)CN1C(=O)CCc2cc(NS(=O)(=O)c3ccc(F)c(Cl)c3)ccc21,-87*
CN(C)c1ncc(-c2ccccn2)c(CN(Cc2ccccc2)C(=O)C2CC3C=CC2O3)n1 (configuration not stated),63
SMILES,Tgondii IFNg
C#C[C@]1(OC(C)=O)CC[C@H]2[C@@H]3CCC4=C[C@@H](OC(C)=O)CC[C@@H]4[C@H]3CC[C@@]21C,-34
Cc1ccc(NC(=O)C(=O)NCCc2sc(-c3cccc(F)c3)nc2C)cc1F,51
c1ccc(-c2nn3c(c2-c2ccnc4cc(OCCN5CCOCC5)ccc24)CCC3)nc1,-78*
CCOC(=O)CCNC(=O)N1CCCCC1c1cccc(OC)c1 (configuration not stated),7
COc1ccc(NC(=O)CS(=O)CC(=O)Nc2ccc(N3CCOCC3)cc2)cc1 (configuration not stated),-1
O=C(Nc1ccc(F)cc1Cl)c1c(O)c2cccnc2n(-c2ccc(F)cc2)c1=O,240
Cc1ccc(S(=O)(=O)Nc2ccc(O)c(Sc3nc(C)cc(C)n3)c2)cc1,-6
CCc1ccccc1NC(=O)c1c(O)c2cccnc2n(-c2cccc(F)c2)c1=O,-104*
Cc1nc(-c2nc(C(=O)NCC3CCCO3)c3ccccn23)cn1Cc1ccc(F)cc1F (configuration not stated),18
CC1(C)CC(N(Cc2ccncc2)Cc2ccc(N3CCOCC3)cc2)CC(C)(C)N1,7
CC(C)n1cnc2c(-c3cccnc3)nc(C3CCN(Cc4ccccn4)CC3)cc21,-35
CN1C(=O)CCc2cc(NS(=O)(=O)c3ccc(Cl)c(Cl)c3)ccc21,-87*
Cc1ccc(C(=O)Nc2cccc(N3CCCCS3(=O)=O)c2)cc1N1CCCC1,15
CCCNC(=O)c1cc(-c2ccn[nH]2)n2ccccc12,33
CNCC[C@H](Oc1cccc2ccccc12)c1cccs1,19
COc1cc(Nc2nc(SCc3ccc(C(C)(C)C)cc3)nc3ccccc23)cc(OC)c1,-11
COC(=O)c1sccc1NC(=O)c1nc(-c2ccc(C)cc2)n2c1CCCCC2,-97*
COCC1COCCC12CCN(C(=O)CCc1ccccc1)CC2 (configuration not stated),21
CCOC(=O)c1cnc2c(-c3ccccc3)c(C(F)(F)F)sc2c1N1CCOCC1,-93*
O=C(Nc1ccc(Cl)cc1)N1C[C@H]2[C@@H](c3ccccc31)[C@@H](CO)N2CC1CCCCC1,-33
Fc1ccc(-c2ccc(C3[C@@H]4CN(Cc5ccccc5)C[C@H]3N4)cc2)cc1 (some centres not stated),-33
O=S1(=O)c2ccccc2O[C@H]2CCN(Cc3ccc(F)cc3)CC[C@H]2N1CC1CC1,-15
COc1ccc(-c2nc3c(s2)CN(C(=O)Nc2ccccc2C)CC3)cc1OC,43
CCCCC(CC)CNC(=O)CCCCCN1C(=O)c2ccccc2C1=O (configuration not stated),13
Cc1nc(-c2ccccc2)sc1C(=O)Oc1ccccc1N1CCOCC1,-56
SMILES,Tgondii IFNg
O=C1c2cccc3cccc(c23)C(=O)N1Cc1ccco1,-27
C[C@]12CCC3c4ccc(OC(=O)c5ccccc5)cc4CCC3C1CC[C@@H]2O (some centres not stated),-87*
O=C(Nc1ccc(OC(F)(F)F)cc1Br)c1cnccn1,-110*
Cc1ccccc1CNC(=O)Cn1ncc2c(N3CCOCC3)ncnc21,-64
CCN(CC)c1ccc(C2=NNC(=O)CC2C)cc1[N+](=O)[O-] (configuration not stated),-98*
Cc1ccccc1C(=O)NN1C(=O)c2ccccc2C1=O,-31
CCc1nc(-c2c(-c3ccccc3)ncn2CCc2c(C)n[nH]c2C)c(C)[nH]1,-3
O=c1cc(O)c2ccccc2n1-c1ccccc1,46
Cc1ccc2c(c1)cc(S(=O)(=O)c1ccccc1)c(=O)n2CC(=O)NC1CCCC1,-20
COc1cccc(OCC(=O)N2CCN(S(=O)(=O)c3cc4c5c(c3)CCN5C(=O)CC4)CC2)c1,-41
CN(C)Cc1cc(=O)n2c(n1)CN(Cc1ccoc1)CCC2,27
O=C(O)CC1C(=O)NC(=S)N1c1ccccc1 (configuration not stated),9
CCCN1C(=O)CCc2cc(NC(=O)c3ccc(CC)cc3)ccc21,-59
COC(=O)c1cc(C)nc(-c2ccc(C(C)N3CCCCC3)cc2)n1 (configuration not stated),-3
Cc1cc(CN(C)Cc2nc3ccccc3n2C(C)c2ccccc2)n[nH]1 (configuration not stated),-79*
CN1C(=O)c2cc(NC(=O)c3ccc4c(c3)OCO4)ccc2OC[C@H]2O[C@H](CC(=O)O)CC[C@@H]21,-11
CCCC(=O)N1CC2(CN(C(=O)C3CC3)C2)c2c(n(C)c3cc(OC)ccc23)[C@H]1CO,5
CCNC(=O)c1nc(Nc2ccc(C)cc2)c2ccccc2n1,-26
COCCN1CCC2(CC1)CC(OCC1CC1)c1ccc(F)cc12 (configuration not stated),3
COc1ccc(-c2nc(C)c(CCNC(=O)C(=O)Nc3cccc(Cl)c3)s2)cc1OC,i
COc1cc(NC(=O)NC2Cc3ccccc3C2)cc(OC)c1,-6
Cc1ccccc1N1CC2(CCN(C(=O)Cc3ccc(F)cc3)C2)CC1=O (configuration not stated),-4

# Bioassay records deposited in PubChem by Broad Institute.
